In the library only some 1.5% were active in any assay of this set; here they are far more common.
PI4K2A inh – qHTS for small molecular inhibitors of PI4K2A. AID 1346378, 2018. purified PI4K2A, ADP-Glo luminescence, 1 h; active compounds read low. activity change, negative = inhibition, % at 76.9 µM. 0.13% of 420,000 active; in the data active means activity change below about -50%; inconclusive means mostly about -30% to -49%;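 further: -100% = wells without enzyme as full effect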
Target sequence (Q9BTU6 whole entry, looked up): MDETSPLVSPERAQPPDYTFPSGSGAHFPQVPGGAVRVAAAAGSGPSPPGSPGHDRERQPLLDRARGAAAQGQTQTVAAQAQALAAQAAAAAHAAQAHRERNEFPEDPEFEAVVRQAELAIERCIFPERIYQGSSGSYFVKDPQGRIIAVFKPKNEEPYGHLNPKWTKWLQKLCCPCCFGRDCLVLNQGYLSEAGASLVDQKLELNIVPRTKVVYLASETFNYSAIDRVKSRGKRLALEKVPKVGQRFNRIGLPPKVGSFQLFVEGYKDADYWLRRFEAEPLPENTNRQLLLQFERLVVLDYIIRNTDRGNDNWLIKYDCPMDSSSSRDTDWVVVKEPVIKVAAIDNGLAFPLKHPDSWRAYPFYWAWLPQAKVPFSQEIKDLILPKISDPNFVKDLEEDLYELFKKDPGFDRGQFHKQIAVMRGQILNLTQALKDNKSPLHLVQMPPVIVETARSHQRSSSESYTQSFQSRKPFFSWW
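Compounds are screened against recombinant PI4K2A using PI as substrate and ATP, the latter dispensed at 300 microM. Reactions run one hour at ambient temperature before ADP-Glo detection; full inhibition defined by wells lacking enzyme.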
Giardia kill – Small Molecules that selectively kill Giardia lamblia: qHTS; 0.15% of 340,000 active; activity change, % at 7.66 µM, hits read low; Giardia lamblia trophozoite viability; in the data active means activity change below about -80%; inconclusive means between about -30% and that limit;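 further: parasites exposed to compound for two days anaerobically before the ATP read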
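Luminescent ATP signal served as the viability read-out, measured 15-30 min after adding ATP detection reagent to trophozoites that had been incubated with compounds for 48 hrs at 37 deg C anaerobically at 100 cells/well.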
TrxR1 inh – qHTS Assay for Inhibitors of Mammalian Selenoprotein Thioredoxin Reductase 1 (TrxR1): qHTS; Thioredoxin reductase 1, cytoplasmic (Rattus norvegicus), O89049; recombinant rTrxR1, NADPH fluorescence consumption, selenite substrate; Potency, µM (top dose mostly 114 µM), for inactives: at the top dose activity change, negative = inhibition, hits mostly inhibitors; 1% of 390,000 active; AID 588453, 2011; further: potency means the concentration at half of the fitted maximal effect; nearly all actives have a fitted effect of over 65% in size
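Rat TrxR1 (90 nM in the dispensed reagent) was pre-reduced with 400 uM NADPH for 5 min at room temperature, then incubated with compound for 15 min. After 400 uM selenite was added, NADPH fluorescence (Ex 340/Em 450 nm) was followed for 8 min.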
GALK inh – qHTS Assay for Inhibitors of Human Galactokinase (GALK) | P51570 | Potency, µM (series often up to 57.5 µM), inactives show top-dose activity change, negative = inhibition, usual class: inhibitors | 0.007% of 270,000 active | Purified GALK, Kinase-Glo residual ATP luminescence; further: potency means the concentration at half of the fitted maximal effect
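5 nM enzyme, 35 uM ATP, 100 uM galactose, 20 mM HEPES pH8.0, 5 mM MgCl2; 1 h RT; residual ATP by Kinase-Glo Plus luminescence, qHTS format.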
TrxR1 substrate – qHTS Assay for Substrates of Mammalian Selenoprotein Thioredoxin Reductase 1 (TrxR1): qHTS; purified TrxR1 substrate turnover, NADPH consumption readout; Potency, µM (series often up to 114 µM), inactives show at the top dose activity change, negative = substrate turnover; 0.01% of 390,000 active; further: potency means the concentration at half of the fitted maximal effect; nearly all actives have a fitted effect of over 50% in size
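Rat TrxR1, dispensed at 90 nM, was prereduced with 400 uM NADPH (final) for 5 min at ~22 deg C, then incubated with compound 15 min before 400 uM selenite. A first-read NADPH fluorescence drop versus no-compound background flagged substrates.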
FBPA coupling cs – qHTS Assay for Inhibitors of Fructose-1,6-bisphosphate Aldolase from Giardia Lamblia: Coupling assay counterscreen | coupling enzyme system counterscreen, AmpLite Red fluorescence | activity change, negative = inhibition, % at 58.2 µM, hits read low | 0.67% of 290,000 active | AID 2472, 2010; in the data active means activity change below about -30%
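Compounds tested against the coupling enzymes alone at 57.5 uM final; readout was AmpLite Red fluorescence (525/598 nm) after 20 min at RT.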
* = called active by the depositor; ? = inconclusive; · = not tested or not shown; ! = a repeat was not active; [ ] = dose if it differs, or a comment. Unless noted, the call rests on the fitted dose curve; in most records, active means well fitted curve in the direction sought with a large enough effect; inconclusive means small, poorly fitted or top-dose-only effect, or another doubt; inactive means no such curve, though single readings can be large; an effect the other way counts as inactive or inconclusive. Unless noted, on the % scale 0 is the no-effect control and ±100 the full control effect.

SMILES	PI4K2A inh	Giardia kill	TrxR1 inh	GALK inh	TrxR1 substrate	FBPA coupling cs
CCN(CCC(=O)Nc1cc(OC)cc(OC)c1)Cc1ccccc1	-2	2	3%	-3%	-1%	-40*
O=C1ON=C(c2ccccc2)/C1=C/c1ccco1	-19	22	-21%	0%	3%	0
COc1cccc(NC(=O)c2ccccc2OCC(=O)Nc2ccc(Br)cc2)c1	·	·	19%	·	1%	·
CCO[C@H](Cc1ccc(OCCc2ccc(OS(C)(=O)=O)cc2)cc1)C(=O)O	-1	·	·	·	·	·
COc1ccc(C2CC(O)(c3ccccc3)Oc3cc(OC)c(OC)c(OC)c32)cc1 (centres undefined)	0	-9	-1%	0%	-15%	-39*!
CCSc1nnc2c(n1)OC(CC)N(C(C)=O)c1ccccc1-2 (centres undefined)	2	·	3%	·	-7%	·
O=C(CNC(=O)C(c1ccccc1)c1ccccc1)OCC(=O)c1cccc2ccccc12	·	-24	2%	·	-8%[0.0914 µM]	·
O=[N+]([O-])c1cc(/C=N\Nc2nc(-c3ccccc3)cs2)ccc1O	-9	-8	-2%[57.1 µM]	-2%	1%[57.1 µM]	2
CCOCCCNC(=O)/C(C#N)=C/c1ccc([N+](=O)[O-])o1	-3	-5	3.2µM*	10%	-6%[57.1 µM]	-4
CCC(=O)Oc1ccc(-c2cnc3ccccc3n2)cc1	-65*	-9	1%	2%	4%	2
CCOc1ccc(NC2C=CS(=O)(=O)C2)cc1 (centres undefined)	8	6	?	0%	8%[57.1 µM]	-16
O=C(NCCO)C(=O)Nc1cc2c3c(c1)CC(=O)N3CCC2	-6	-11	-1%	-2%	-8%	-2
CCN(CC)CCC(=O)N1C/C(=C/c2ccccc2)C(=O)/C(=C\c2ccccc2)C1	-19	-14	-62%[57.1 µM]	·	9%[57.1 µM]	·
OCC[n+]1ccc(/C=C/c2c[nH]c3ccccc23)cc1	-1	-8	-8%	1%	-10%	-48*
O=C(CSc1ccc(-c2ccco2)nn1)c1ccc(F)cc1	-21	-6	8.9µM*	1%	-4%	0
Cc1nn(-c2ccccc2)c(C)c1/C=N\NC(=O)CSc1nc2ccccc2n1Cc1ccc(Cl)cc1	2	·	·	·	·	·
Nc1c(Cl)cc(C2=NCCn3c2c2ccc(C(F)(F)F)cc2[n+]3[O-])cc1Cl	-1	-94*	6%	·	1%	·
O=C(CN1CCC(NC(=O)Nc2ccc(Cl)cc2)CC1)Nc1ccc2c(c1)OCCO2	-7	·	·	·	·	·
COc1ccc(NC2CC(=O)N(c3ccccc3)C2=O)cc1 (centres undefined)	7	-17	-43%	2%	11%[57.1 µM]	-6
CCOC(=O)C1=C(C)OC(=Cc2ccc(OC)cc2)C1=O	0	·	·	·	·	·
CN1C(=O)/C(=C/c2ccccc2OCc2cccc(F)c2)N(C)C1=S	-1	12	4%	4%	-2%	-37*
O=C(/C=C/c1ccc(O)c(O)c1)O[C@H](Cc1ccc(O)c(O)c1)C(=O)O	·	·	·	-3%	·	-35*
CCOC(=O)[C@]12CCCC=C1N(CCCOC)C(=O)[C@@H]2CC(=O)N1CCSCC1	-3	·	·	·	·	·
CCCCn1c(=N)c(S(=O)(=O)c2ccc(Cl)cc2)cc2c(=O)n3cccc(C)c3nc21	5	·	305%	·	141%	·
CC(C)=CCC/C(C)=C/CC/C(C)=C/CC/C(C)=C/C(=O)O	·	·	·	·	·	12
O=C(c1cccc(Cl)c1Cl)N(Cc1ccco1)Cc1cccs1	·	21	13µM*	·	1%	·
COc1ccc2c(C#N)c3ccccn3c2c1	-7	2	7%[57.1 µM]	-1%	13%	-37*
Cc1ccc(/C=C/c2nc3ccccc3[nH]2)o1	-12	?	22µM*	9%	6%[57.1 µM]	-10

Screens: PubChem BioAssay, National Center for Advancing Translational Sciences (NCATS)
